# Results: PMC5540273 (PLoS ONE, 2017)
# “And” between values parts separate entries of the source, which are not always exact repeats. Identical values can stand only once. Like-named read-outs stand apart in the source and are kept apart here.
# Assays:
# TLK2 = settings: concentration: 1 μM, replicates: in singlicate, n = 1
# TNIK = settings: concentration: 1 μM, replicates: in singlicate, n = 1
# TNK1 = settings: concentration: 1 μM, replicates: in singlicate, n = 1
# TNK2 = settings: concentration: 1 μM, replicates: in singlicate, n = 1
# TNNI3K = settings: concentration: 1 μM, replicates: in singlicate, n = 1
# TRKA = system: T1, TRKA; settings: concentration: 1 μM, replicates: in singlicate, n = 1
# T1 construct: gene NTRK1
# TRKB = settings: concentration: 1 μM, replicates: in singlicate, n = 1
# TRKC = system: T2, TRKC; settings: concentration: 1 μM, replicates: in singlicate, n = 1
# T2 construct: gene NTRK3
# TRPM6 = settings: concentration: 1 μM, replicates: in singlicate, n = 1
# TSSK1B = settings: concentration: 1 μM, replicates: in singlicate, n = 1
# TSSK3 = settings: concentration: 1 μM, replicates: in singlicate, n = 1
# TTK = settings: concentration: 1 μM, replicates: in singlicate; n = 1
# TXK = settings: concentration: 1 μM, replicates: in singlicate, n = 1
# [1] = system: TYK2(JH1domain-catalytic); settings: concentration: 1 μM, replicates: in singlicate, n = 1
# [2] = system: TYK2(JH2domain-pseudokinase); settings: concentration: 1 μM, replicates: in singlicate, n = 1
# TYRO3 = settings: concentration: 1 μM, replicates: in singlicate, n = 1
# ULK1 = settings: concentration: 1 μM, replicates: in singlicate, n = 1
# ULK2 = settings: concentration: 1 μM, replicates: in singlicate; n = 1
# ULK3 = settings: concentration: 1 μM, replicates: in singlicate, n = 1
# VEGFR2 = system: T3, VEGFR2; settings: concentration: 1 μM, replicates: in singlicate, n = 1
# T3 construct: gene KDR
# 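Also: KINOMEscan kinase panel screen.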
compound,measurement,setting,value
O=C(Nc1cccc(-c2nn3ncccc3c2-c2ccnc(Nc3cccc(C(F)(F)F)c3)n2)c1)c1c(F)cccc1F [GSK299495],%Inh,TLK2,0%
same,%Inh,TNIK,14%
same,%Inh,TNK1,90.5%
same,%Inh,TNK2,49%
same,%Inh,TNNI3K,8%
same,%Inh,TRKA,0%
same,%Inh,TRKB,39%
same,%Inh,TRKC,20%
same,%Inh,TRPM6,33%
same,%Inh,TSSK1B,5%
same,%Inh,TSSK3,18%
same,%Inh,TTK,6%
same,%Inh,TXK,76%
same,%Inh,[1],22%
same,%Inh,[2],39%
same,%Inh,TYRO3,87%
same,%Inh,ULK1,0%
same,%Inh,ULK2,0%
same,%Inh,ULK3,7%
same,%Inh,VEGFR2,29%
N#Cc1ccc(-c2cc(-c3c[nH]nc3-c3ccccn3)ccn2)cc1 [GW693028],%Inh,TLK2,0%
same,%Inh,TNIK,75%
same,%Inh,TNK1,0%
same,%Inh,TNK2,12%
same,%Inh,TNNI3K,31%
same,%Inh,TRKA,0%
same,%Inh,TRKB,4%
same,%Inh,TRKC,16%
same,%Inh,TRPM6,0%
same,%Inh,TSSK1B,16%
same,%Inh,TSSK3,8%
same,%Inh,TTK,3%
same,%Inh,TXK,6%
same,%Inh,[1],1%
same,%Inh,[2],28%
same,%Inh,TYRO3,24%
same,%Inh,ULK1,6%
same,%Inh,ULK2,0%
same,%Inh,ULK3,6%
same,%Inh,VEGFR2,0%
O=C(NCCNc1ccnc(Nc2ccc(F)cc2)n1)Nc1ccccc1F [GSK1379880],%Inh,TLK2,0%
same,%Inh,TNIK,0%
same,%Inh,TNK1,0%
same,%Inh,TNK2,8%
same,%Inh,TNNI3K,5%
same,%Inh,TRKA,0%
same,%Inh,TRKB,18%
same,%Inh,TRKC,13%
same,%Inh,TRPM6,24%
same,%Inh,TSSK1B,0%
same,%Inh,TSSK3,12%
same,%Inh,TTK,0%
same,%Inh,TXK,1%
same,%Inh,[1],24%
same,%Inh,[2],17%
same,%Inh,TYRO3,0%
same,%Inh,ULK1,19%
same,%Inh,ULK2,0%
same,%Inh,ULK3,28%
same,%Inh,VEGFR2,0%
CC(C)(CN)c1nc(-c2ccc(Cl)c(O)c2)c(-c2ccncc2)[nH]1.O=C(O)C(F)(F)F [SB-477794],%Inh,TLK2; 1 µM,10% and 4%
same,%Inh,TNIK; 1 µM,89% and 87%
same,%Inh,TNK1; 1 µM,0% and 84%
same,%Inh,TNK2; 1 µM,0% and 5%
same,%Inh,TNNI3K; 1 µM,85% and 77%
same,%Inh,TRKA; 1 µM,0% and 49%
same,%Inh,TRKB; 1 µM,75% and 32%
same,%Inh,TRKC; 1 µM,55% and 46%
same,%Inh,TRPM6; 1 µM,69% and 54%
same,%Inh,TSSK1B; 1 µM,17% and 0%
same,%Inh,TSSK3; 1 µM,6% and 16%
same,%Inh,TTK,0%
same,%Inh,TXK; 1 µM,100% and 96.2%
same,%Inh,[1]; 1 µM,59% and 16%
same,%Inh,[2]; 1 µM,73% and 41%
same,%Inh,TYRO3; 1 µM,12% and 34%
same,%Inh,ULK1; 1 µM,19% and 0%
same,%Inh,ULK2,0%
same,%Inh,ULK3; 1 µM,16% and 2%
same,%Inh,VEGFR2; 1 µM,86% and 83%
Cc1cn2c(=O)cc(N3CCOCC3)nc2n1Cc1cccc(Cl)c1Cl [GSK2334006],%Inh,TLK2,0%
same,%Inh,TNIK,0%
same,%Inh,TNK1,0%
same,%Inh,TNK2,12%
same,%Inh,TNNI3K,0%
same,%Inh,TRKA,17%
same,%Inh,TRKB,0%
same,%Inh,TRKC,0%
same,%Inh,TRPM6,0%
same,%Inh,TSSK1B,29%
same,%Inh,TSSK3,29%
same,%Inh,TTK,0%
same,%Inh,TXK,8%
same,%Inh,[1],19%
same,%Inh,[2],18%
same,%Inh,TYRO3,7%
same,%Inh,ULK1,0%
same,%Inh,ULK2,0%
same,%Inh,ULK3,7%
same,%Inh,VEGFR2,8%
Cc1cccc(Cn2ccn3c(=O)cc(N4CCOCC4)nc23)c1 [GSK2297542],%Inh,TLK2,5%
same,%Inh,TNIK,0%
same,%Inh,TNK1,0%
same,%Inh,TNK2,23%
same,%Inh,TNNI3K,2%
same,%Inh,TRKA,0%
same,%Inh,TRKB,0%
same,%Inh,TRKC,12%
same,%Inh,TRPM6,33%
same,%Inh,TSSK1B,0%
same,%Inh,TSSK3,17%
same,%Inh,TTK,62%
same,%Inh,TXK,0%
same,%Inh,[1],0%
same,%Inh,[2],26%
same,%Inh,TYRO3,8%
same,%Inh,ULK1,2%
same,%Inh,ULK2,0%
same,%Inh,ULK3,10%
same,%Inh,VEGFR2,0%
[2H]C([2H])(c1cccc(C(F)(F)F)c1C)n1ccn2c(=O)nc(N3CCOCC3)cc12 [GSK2336394],%Inh,TLK2,0%
same,%Inh,TNIK,0%
same,%Inh,TNK1,4%
same,%Inh,TNK2,7%
same,%Inh,TNNI3K,0%
same,%Inh,TRKA,0%
same,%Inh,TRKB,0%
same,%Inh,TRKC,0%
same,%Inh,TRPM6,53%
same,%Inh,TSSK1B,0%
same,%Inh,TSSK3,14%
same,%Inh,TTK,0%
same,%Inh,TXK,0%
same,%Inh,[1],71%
same,%Inh,[2],13%
same,%Inh,TYRO3,0%
same,%Inh,ULK1,0%
same,%Inh,ULK2,0%
same,%Inh,ULK3,8%
same,%Inh,VEGFR2,0%
Fc1ccc(-c2nn3c(OCC(F)(F)F)cccc3c2-c2ccncc2)cc1 [GW514784],%Inh,TLK2,0%
same,%Inh,TNIK,29%
same,%Inh,TNK1,0%
same,%Inh,TNK2,18%
same,%Inh,TNNI3K,0%
same,%Inh,TRKA,15%
same,%Inh,TRKB,37%
same,%Inh,TRKC,25%
same,%Inh,TRPM6,0%
same,%Inh,TSSK1B,0%
same,%Inh,TSSK3,5%
same,%Inh,TTK,0%
same,%Inh,TXK,18%
same,%Inh,[1],10%
same,%Inh,[2],36%
same,%Inh,TYRO3,0%
same,%Inh,ULK1,8%
same,%Inh,ULK2,0%
same,%Inh,ULK3,9%
same,%Inh,VEGFR2,0%
